Reference: PubChem BioAssay (NCI)
Where “and” joins values, the source holds several entries; their conditions need not be identical. Equal entries are not always repeated. About 83,000 compounds went through this panel and 20% of them were active in at least one assay; those are over-represented in the sample as a whole.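 48-hour exposure, single concentration, 96-well plates; percent growth endpoint where 0 means no net growth. Active: below 10.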 Values without a mark were called inactive. Calls of active or inactive are those of the source.

system: MDA-MB-468 breast; assay: NCI-60 one-dose screen, 48 h (100 = growth as untreated, 0 = no growth, -100 = all killed); conditions: 10 µM unless noted

With `Cc1cn(-c2cc(C(=O)Nc3cccc(C#Cc4cccc5[nH]nc(N)c45)c3)cc(C(F)(F)F)c2)cn1` as the compound, how does the growth read?
Its growth is 69.6%.

Which growth does the source give for `C=C1C(=O)O[C@H]2[C@H]1CC/C(Cn1cc(CNCCc3c[nH]c4ccccc34)nn1)=C\CC[C@@]1(C)O[C@@H]21` here?
The growth was 37.3%.

How did the growth turn out when `COCCOC(C)C(/C=N/NC(N)=S)=N/NC(N)=S` (stereo not drawn) was run?
Its growth is 7.98% (active).

Which growth does the source give for `COc1cc(/C=C\c2cc(/C=C\c3ccc(O)c(OC)c3)n(C(=O)CNc3ccccc3OC)n2)ccc1O` here?
Its growth is 95.8%.

For `CC1OC(n2c3ccccc3c3c4c(c5c6ccccc6[nH]c5c32)C(=O)N(CCN2CCOCC2)C4=O)CC(O)C1O` (stereo not drawn), which growth is on record?
The growth was -10.8% (active).

For `Cc1ccc(S(=O)(=O)NCCCNc2nccc(-c3[nH]c(-c4ccccc4)nc3-c3ccc(F)c(O)c3)n2)cc1`, which growth is on record?
Its growth is 33.9%.

For `FC(F)(F)c1ccc(-c2cnc(Br)nc2NC2CCCCCC2)cc1`, which growth is on record?
The growth was 12.6%.

With `COc1ccccc1NC(=O)n1c(=O)cc(C)c2ccc(O)cc21` as the compound, how does the growth read?
Its growth is 96.3%.

`Clc1ccc2c(NCCCCNc3nc(N4CCCCC4)nc4ccccc34)ccnc2c1` was tested. Which growth did it give?
The growth was 7.06% (active).

Which growth does the source give for `Cn1cc(-c2noc(C(=O)c3cn(C)c4ncc(Br)cc34)n2)c2ccccc21` here?
Its growth is 111%.

With `COc1ccc(-c2csc(NC(=O)CN3CCN(CCO)CC3)n2)cc1NS(=O)(=O)c1cccc2c(N(C)C)cccc12` as the compound, how does the growth read?
The growth was 55.6%.

With `CCOC(C)(c1ccc(Cl)cc1)C1CCNCC1` (stereo not drawn) as the compound, how does the growth read?
Its growth is 90.9%.

For `COc1cccc2c1C(=O)c1c(O)c3c(c(O)c1C2=O)C[C@@](O)(C(=O)CO)C[C@@H]3OC1C[C@H](N)[C@H](O)[C@H](C)O1` (stereo partly drawn), which growth is on record?
Its growth is -68.8% (active).

Which growth does the source give for `CC[C@]12C=CCN3CC[C@]4(C(=C(C(=O)OC)C1)Nc1cc5c(cc14)[C@@H]1[C@H](O5)[C@@H](O)[C@@]4(CC)CC(C(=O)OC)=C5Nc6cc(O)ccc6[C@@]56CCN1C46)C32` (stereo partly drawn) here?
The growth was -51% (active).

`COc1cc(OC)cc(C(=O)Nc2sc3c(c2C(N)=O)CCC(=O)C3)c1` was tested. Which growth did it give?
The growth was 37.1%.

With `NC(=O)c1cccc(-n2ccc3cc(NC(=O)Nc4cc(C(F)(F)F)cc(C(F)(F)F)c4)ccc32)n1` as the compound, how does the growth read?
The growth was 40.7%.

With `COc1cc2c(O)n(CCCN3CCOCC3)c3c4cnc5cccc(c(=O)c3c2cc1OC)c54` as the compound, how does the growth read?
Its growth is 47.1%.

`COc1cc(C(=O)/C=C/c2cccnc2Nc2ccccc2)cc(OC)c1OC` was tested. Which growth did it give?
The growth was -93.8% (active).

How did the growth turn out when `CC[C@@H](C)/C=C(C)/C=C/C(=O)c1c(O)c(-c2ccc(OC(=O)[C@@]34CC[C@@](C)(C(=O)O3)C4(C)C)cc2)cn(O)c1=O` was run?
Its growth is -4.05% (active).

With `OC(c1cccc(OCc2ccccc2)c1)c1nnc(-c2ccccc2)o1` (stereo not drawn) as the compound, how does the growth read?
The growth was 64.8%.

`CC(CNC(Cc1ccccc1)c1ccccc1)NC(Cc1ccccc1)c1ccccc1` (stereo not drawn) was tested. Which growth did it give?
Its growth is 14.5%.

With `CCN(CC)CCCNCCCNc1cc(OC)cc2cccnc12` as the compound, how does the growth read?
The growth was -10.4% (active).

`COc1ccc(/C=C2/C(=O)NC(SCC(=O)N3CCN(c4cc5c(cc4F)c(=O)c(C(=O)O)cn5C4CC4)CC3)=NC2N)cc1OC` (stereo not drawn) was tested. Which growth did it give?
The growth was 102%.

For `Cc1c(CN)cc(-c2ccc(Cl)cc2)n1-c1ccccc1`, which growth is on record?
The growth was 18.7%.

With `O[C@@H](c1cc(C(F)(F)F)nc2c(C(F)(F)F)cccc12)[C@H]1CCCCN1` as the compound, how does the growth read?
The growth was 42.6%.

`CCCCC(=O)c1ccco1` was tested. Which growth did it give?
Its growth is 95.1%.

With `CNCCCn1c2c(c3ccc(F)cc3c1=O)C(=O)c1cc(OC)cnc1-2` as the compound, how does the growth read?
Its growth is -47.6% (active).

How did the growth turn out when `C(=N\Nc1ccc2ccccc2n1)/c1ccccn1` was run?
The growth was -27% (active).

With `O=C(CSc1oc(-c2ccccc2)nc1S(=O)(=O)c1ccccc1)Nc1ccc(F)cc1` as the compound, how does the growth read?
Its growth is 50.1%.

How did the growth turn out when `CC(=O)OC[C@H]1OC(Sc2sc(C(=O)c3ccc(Br)cc3)c(N)c2-c2nc3ccccc3s2)[C@H](OC(C)=O)[C@@H](OC(C)=O)[C@H]1OC(C)=O` (stereo partly drawn) was run?
The growth was 91.9%.

How did the growth turn out when `COc1cc2c3c(n(CCCCNCCCn4c5c(c6cc(OC)c(OC)cc6c4=O)C(=O)c4cc6c(cc4-5)OCO6)c(=O)c2cc1OC)-c1cc2c(cc1C3=O)OCO2` was run?
Its growth is 97.7%.

For `O=C(CN1CCN(c2cc3c(cc2F)c(=O)c(C(=O)O)cn3C2CC2)CC1)Nc1nc(-c2ccc(Cl)cc2)cs1`, which growth is on record?
Its growth is 21.7%.

For `CCOC(=O)Nc1ccc2c(c1)/C(=N\NC(N)=S)c1ccccc1-2`, which growth is on record?
The growth was 55.3% and 75.3%.
